The nature of test [1]: antimalarial activity against Dd2 strain (AID 2302;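 active = growth inhibition above 50% at the single 2 µM test dose, taken to imply half-maximal potency below 2 µM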;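 also: 0% = DMSO untreated growth and 100% = chloroquine plus artemisinin killed control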). The settings on record: P. falciparum Dd2 in RBCs, LDH growth readout, 72 h; at 2 µM; active compounds read high.
Test [2] can be described thus: HepG2 cytotoxicity, primary screen, cytotoxicity control for P. falciparum antimalarial project, cell-based, ATP luminescence (AID 2303;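 active = inhibition above 50%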;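 also: 0% = DMSO wells and 100% = digitonin-killed cells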). The settings on record: HepG2 viability, 24-48 h, at 10 µM, active compounds read high.
Test [3] has as its target L-lactate dehydrogenase (Plasmodium falciparum (isolate CDC / Honduras)) (UniProt Q27743). Briefly: PfLDH activity inhibition – cell lysate, 3D7 strain, counter-screen for P. falciparum growth inhibition project (AID 2304).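 Also: 0% = vehicle and 100% = reference inhibitor.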 The settings on record: P. falciparum 3D7 crude extract, LDH APAD/NBT absorbance; at 2 µM; active compounds read high. In general terms: The purpose of a counterscreen is to sort out artefacts and off-target activity.

Test [4] can be described thus: inhibition of 3D7 malaria parasite growth – strain 3D7 (AID 2306).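 Also: 0% = DMSO wells and 100% = chloroquine plus artemisinin control wells.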 The conditions noted are these: P. falciparum 3D7 erythrocytic growth, LDH absorbance, 72 h; at 2 µM; active compounds read high.
The target in test [5] is Calcium-dependent protein kinase 1 (Plasmodium falciparum (isolate 3D7)) (UniProt P62344). Description: PfCDPK1 kinase inhibitors, biochemical, TCAMS library (AID 1159585; cut-off not given, nearly all actives have IC50 up to about 0.98 µM;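 also: inhibitors leave more ATP so luminescence rises with inhibition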). The settings on record: recombinant PfCDPK1, Kinase-Glo ATP depletion luminescence. For orientation: In Kinase-Glo more light means more ATP remaining.
The target of test [6] is Plasmodium falciparum protein kinase 6 (PK6, PF3D7_1337100) (UniProt Q8IDW1). Description: PfPK6 kinase inhibitors, biochemical, TCAMS library (AID 1159586). The settings on record: recombinant PfPK6, Kinase-Glo ATP depletion luminescence.
The target of test [7] is Protein kinase 7 (PK7), Plasmodium falciparum 3D7 (PF3D7_0213400) (UniProt Q7YTF7). Briefly: inhibition of Plasmodium PK7 catalytic activity – biochemical, TCAMS antimalarial set, Kinase-Glo luminescence (AID 1159587). The settings on record: recombinant PfPK7, Kinase-Glo ATP depletion luminescence.
Test [8] concerns the target Calcium-dependent protein kinase 4 (Plasmodium falciparum (isolate 3D7)) (UniProt Q8IBS5). Briefly: PfCDPK4 kinase inhibitors, biochemical, TCAMS library (AID 1159588; cut-off not given, nearly all actives have IC50 up to about 0.91 µM). The settings on record: recombinant PfCDPK4, Kinase-Glo ATP depletion luminescence.

Each structure is given as a SMILES string. Values without a mark were called inactive. For some of these results: Entries with a potency or affinity are not part of this list. Active and inactive are the calls of the source. Unless noted, no rule for the calls is given here.

Sequence of Calcium-dependent protein kinase 1 (Plasmodium falciparum (isolate 3D7)) (P62344 whole entry, looked up): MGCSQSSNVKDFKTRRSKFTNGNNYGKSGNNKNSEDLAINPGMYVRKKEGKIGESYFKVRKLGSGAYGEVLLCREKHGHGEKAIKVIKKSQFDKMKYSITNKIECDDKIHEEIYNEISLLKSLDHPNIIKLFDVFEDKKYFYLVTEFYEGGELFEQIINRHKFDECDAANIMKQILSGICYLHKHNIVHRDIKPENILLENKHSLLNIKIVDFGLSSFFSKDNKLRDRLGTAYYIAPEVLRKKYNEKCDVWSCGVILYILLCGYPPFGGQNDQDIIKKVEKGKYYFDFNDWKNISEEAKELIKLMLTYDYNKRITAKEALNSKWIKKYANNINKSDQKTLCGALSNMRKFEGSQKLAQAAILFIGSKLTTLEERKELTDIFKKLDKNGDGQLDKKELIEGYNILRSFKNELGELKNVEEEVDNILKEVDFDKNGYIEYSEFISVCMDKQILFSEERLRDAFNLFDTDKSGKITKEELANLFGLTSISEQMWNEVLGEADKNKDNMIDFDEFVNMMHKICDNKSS
Sequence of L-lactate dehydrogenase (Plasmodium falciparum (isolate CDC / Honduras)) (Q27743 whole entry, looked up): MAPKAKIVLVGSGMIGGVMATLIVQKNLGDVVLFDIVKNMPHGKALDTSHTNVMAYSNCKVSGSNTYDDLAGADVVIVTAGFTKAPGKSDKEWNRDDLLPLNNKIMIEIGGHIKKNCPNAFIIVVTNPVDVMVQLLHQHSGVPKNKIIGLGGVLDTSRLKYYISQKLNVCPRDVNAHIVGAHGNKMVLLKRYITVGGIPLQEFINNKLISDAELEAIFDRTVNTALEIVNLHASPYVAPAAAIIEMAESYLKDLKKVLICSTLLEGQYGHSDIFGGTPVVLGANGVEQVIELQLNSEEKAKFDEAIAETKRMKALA
Sequence of Plasmodium falciparum protein kinase 6 (PK6, PF3D7_1337100) (Q8IDW1 1-305): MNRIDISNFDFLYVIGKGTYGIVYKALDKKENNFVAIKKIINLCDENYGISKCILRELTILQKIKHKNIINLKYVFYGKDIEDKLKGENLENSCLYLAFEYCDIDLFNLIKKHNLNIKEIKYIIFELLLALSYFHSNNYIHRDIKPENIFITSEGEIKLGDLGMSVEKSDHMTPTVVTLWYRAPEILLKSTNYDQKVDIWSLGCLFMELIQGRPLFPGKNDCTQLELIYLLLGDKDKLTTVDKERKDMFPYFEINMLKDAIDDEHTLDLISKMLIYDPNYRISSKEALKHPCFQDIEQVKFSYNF
Sequence of Calcium-dependent protein kinase 4 (Plasmodium falciparum (isolate 3D7)) (Q8IBS5 whole entry, looked up): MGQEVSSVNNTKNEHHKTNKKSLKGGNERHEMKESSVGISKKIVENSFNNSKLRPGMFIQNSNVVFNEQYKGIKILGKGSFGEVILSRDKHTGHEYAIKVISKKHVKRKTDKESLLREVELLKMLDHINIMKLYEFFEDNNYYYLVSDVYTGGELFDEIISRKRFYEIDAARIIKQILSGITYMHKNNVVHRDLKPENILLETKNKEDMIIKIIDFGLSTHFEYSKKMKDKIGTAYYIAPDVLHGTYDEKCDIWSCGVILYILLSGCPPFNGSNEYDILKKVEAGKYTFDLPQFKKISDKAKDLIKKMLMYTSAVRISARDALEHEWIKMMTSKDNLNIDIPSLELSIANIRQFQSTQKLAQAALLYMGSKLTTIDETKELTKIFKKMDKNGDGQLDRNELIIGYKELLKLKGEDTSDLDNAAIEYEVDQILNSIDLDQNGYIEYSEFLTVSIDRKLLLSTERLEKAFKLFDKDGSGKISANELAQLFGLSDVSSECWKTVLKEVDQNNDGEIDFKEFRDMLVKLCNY
Sequence of Protein kinase 7 (PK7), Plasmodium falciparum 3D7 (PF3D7_0213400) (Q7YTF7 1-343): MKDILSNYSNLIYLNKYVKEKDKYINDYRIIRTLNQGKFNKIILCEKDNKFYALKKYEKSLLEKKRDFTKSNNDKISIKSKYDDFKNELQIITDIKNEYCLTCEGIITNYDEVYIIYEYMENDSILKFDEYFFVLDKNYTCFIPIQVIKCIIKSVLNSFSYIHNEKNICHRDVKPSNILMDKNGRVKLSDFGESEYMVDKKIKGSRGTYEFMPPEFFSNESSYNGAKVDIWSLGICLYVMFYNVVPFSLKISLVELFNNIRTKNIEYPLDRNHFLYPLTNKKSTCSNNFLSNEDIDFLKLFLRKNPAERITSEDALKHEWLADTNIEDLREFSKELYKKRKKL

As a reminder, the inhibition is the relative decrease from the control value, in per cent. `CC(C)CNCc1ccc(-c2cccc(CN(CCCN3CCN(C)CC3)C(=O)/C=C/c3ccccc3)c2)cc1`: the growth inhibition in test [1] was 93% (active); in test [4] it was 95% (active). Moreover, the inhibition in test [2] was 43%; in test [3], 0%. Besides, the result in test [5], in test [6], in test [7] and in test [8] was inactive.
Take `COc1ccc(OCCON)cc1`: the growth inhibition is -3% in test [1] and 98% (active) in test [4]. For the same compound, the inhibition was 0% in test [2] and -2% in test [3]. Besides, the outcome in test [5], in test [6], in test [7] and in test [8] was inactive.
In the case of `Nc1nc(N)c2c(ccc3c2ccn3Cc2ccc(OCc3ccccc3)cc2)n1`, the growth inhibition was 1% in test [1] and 98% (active) in test [4]. Further, the inhibition in test [2] is 5%; in test [3] it was -2%. Further, the result in test [5], in test [6], in test [7] and in test [8] was inactive.
For the compound `CS(=O)(=O)N(c1cccc(F)c1)c1cc(C(=O)N[C@@H](Cc2ccccc2)[C@H](O)CNCc2cccc(C(F)(F)F)c2)cc(N2CCCC2=O)c1`, the growth inhibition in test [1] was 92% (active); in test [4], 98% (active). Besides, the inhibition in test [2] is 14%; in test [3], 1%. Besides, the result in test [5], in test [6], in test [7] and in test [8] was inactive.
As for `COc1ccc(-c2cc(C(=O)N[C@@H](CC3CCCCC3)C(=O)NC3CCCc4ccccc43)ccc2O)cc1` (stereo not given in full), the growth inhibition in test [1] is 97% (active); in test [4], 98% (active). In addition, the inhibition is 7% in test [2] and -1% in test [3]. For the same compound, the outcome in test [5], in test [6], in test [7] and in test [8] was inactive.
Consider `Cc1ccccc1C1CCN(C2CCC(NC(=O)C3=Cc4ccccc4OC3)CC2)CC1` (stereo not given), for which the growth inhibition in test [1] is 15%; in test [4], 91% (active). Further, the inhibition in test [2] was 26%; in test [3], -4%. In addition, the result in test [5], in test [6], in test [7] and in test [8] was inactive.
On to `COc1ccc2c(c1)CCCC2NCCCCNC(=O)c1ccc(NC(=O)c2ccc(Cl)cc2)cc1` (stereo not given), for which the growth inhibition in test [1] was 49%; in test [4], 100% (active). Moreover, the inhibition in test [2] was 27%; in test [3], -7%. For the same compound, the result in test [5], in test [6], in test [7] and in test [8] was inactive.
For `Clc1cccc(CNC2CCN(CC3CCCCC3)CC2)c1`, the figures for the growth inhibition in test [1] and in test [4] were 24% and 97% (active), respectively. Besides, the inhibition in test [2] was 4%; in test [3], -2%. The result in test [5], in test [6], in test [7] and in test [8] was inactive.
In the case of `C=CCc1cc(Cc2cnc(N)nc2N)c2ccc(C)nc2c1OC`, the figures for the growth inhibition in test [1] and in test [4] were -1% and 96% (active), respectively. Moreover, the inhibition in test [2] is 11%; in test [3], -4%. Also, the result in test [5], in test [6], in test [7] and in test [8] was inactive.
For `O=C(Nc1ccc(C(F)(F)F)cc1)Nc1cccc([N+](=O)[O-])c1`, the growth inhibition in test [1] is 98% (active); in test [4], 101% (active). In addition, the inhibition is 20% in test [2] and 4% in test [3]. In addition, the outcome in test [5], in test [6], in test [7] and in test [8] was inactive.
Take `O=C(C1CC1)N1c2ccccc2CCc2ccccc21`: the growth inhibition is 57% (active) in test [1] and 98% (active) in test [4]. Moreover, the inhibition was 40% in test [2] and 1% in test [3]. The outcome in test [5], in test [6], in test [7] and in test [8] was inactive.
With `Cc1cccc(OCC2CCN(c3ncc(C(=O)NC4CC4)cc3Cl)CC2)c1`, the growth inhibition in test [1] is 78% (active); in test [4] it was 90% (active). Moreover, the inhibition was -4% in test [2] and -2% in test [3]. Also, the result in test [5], in test [6], in test [7] and in test [8] was inactive.
Regarding `O=C(NCc1cc2c(cc1Cl)OCO2)c1ccc(CNC2CCN(Cc3ccccc3)CC2)cc1`, the results for the growth inhibition in test [1] and in test [4] were 47% and 100% (active), respectively. In addition, the figures for the inhibition in test [2] and in test [3] were 11% and -3%, respectively. Further, the result in test [5], in test [6], in test [7] and in test [8] was inactive.
Take `Cc1ccc2[nH]c3c(NCCCN4CCOCC4)ncnc3c2c1`: the growth inhibition was 9% in test [1] and 101% (active) in test [4]. In addition, the inhibition is -1% in test [2] and -3% in test [3]. In addition, the outcome in test [5], in test [6], in test [7] and in test [8] was inactive.
Consider `Cc1cccc2[nH]c(-c3ccc(-c4cccc(NC(=O)NCc5ccccc5)c4)cc3)nc12`, for which the values for the growth inhibition in test [1] and in test [4] were 0% and 95% (active), respectively. For the same compound, the inhibition in test [2] was 25%; in test [3], -6%. The outcome in test [5], in test [6], in test [7] and in test [8] was inactive.
Take `Cc1cccc2[nH]c(-c3ccc(-c4ccc(NC(=O)Nc5cccc(C#N)c5)cc4)s3)nc12`: the results for the growth inhibition in test [1] and in test [4] were 100% (active) and 101% (active), respectively. For the same compound, the figures for the inhibition in test [2] and in test [3] were 33% and -6%, respectively. Also, the result in test [5], in test [6], in test [7] and in test [8] was inactive.
Take `Cc1ncsc1CCN1C(=O)CC2(C1=O)C(=O)N(Cc1ccccc1)c1ccc(Cl)cc12` (stereo not given): the figures for the growth inhibition in test [1] and in test [4] were 46% and 86% (active), respectively. Also, the inhibition is 0% in test [2] and 1% in test [3]. Besides, the result in test [5], in test [6], in test [7] and in test [8] was inactive.
On to `CN(C)CCOc1ccc(-n2c(-c3nonc3N)nc3cncc(-c4ccc(F)cc4)c32)cc1`, for which the values for the growth inhibition in test [1] and in test [4] were 7% and 97% (active), respectively. The values for the inhibition in test [2] and in test [3] were 10% and 5%, respectively. Moreover, the outcome in test [5], in test [6], in test [7] and in test [8] was inactive.
In the case of `CC(C)=C(C(=O)OCc1ccccc1)N1C(=O)[C@@H](NC(c2ccccc2)(c2ccccc2)c2ccccc2)[C@H]1[S@@](=O)CC(=O)OC(C)(C)C`, the growth inhibition is 78% (active) in test [1] and 92% (active) in test [4]. The inhibition in test [2] was -2%; in test [3] it was -4%. The result in test [5], in test [6], in test [7] and in test [8] was inactive.
In the case of `Cc1ccc(NC(=O)N2CCCN(CCCCCNC(=O)/C=C/c3ccc(Cl)c(Cl)c3)CC2)cc1`, the results for the growth inhibition in test [1] and in test [4] were 2% and 99% (active), respectively. The inhibition was 12% in test [2] and -6% in test [3]. In addition, the result in test [5], in test [6], in test [7] and in test [8] was inactive.
